Reference: the supplement of paper PMC11417369
± gives the standard deviation of the averaged measurements. Whole data set: some 25,000 sequences, median “ln(normalized median fluorescence intensity)” near 7.9, cut for the highest 2% near 11. The list comes from a sample in which the highest values are over-represented; it also holds similar and randomly drawn sequences.

Test system: PfAP2-I AP2 domain 3 (GST-tagged)
Assay: gcPBM binding intensity (ln(normalized median fluorescence intensity)); higher = stronger DNA binding
Summary of the method: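 Binding intensity is the highest Masliner-normalised natural-log median intensity over replicate spots in either probe orientation. To obtain it, GST-tagged P. falciparum DNA-binding domains made in E. coli were incubated for 1 h on an Agilent 4 × 180k array of primer-extended double-stranded 36-bp intergenic genomic probes plus negative controls. Detection used Alexa488 anti-GST antibody with scanning at 488 nm.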

| Sequence | gcPBM binding intensity (ln) |
| --- | --- |
| TTTATTCAAGGAATAGTGCATAATAATAAGTATTAT | 11.2 ± 0.62 |
| TACAAACACCCATATACACACAAAAAAAAAATAAAA [CACACA_site5421] | 7.78 ± 0.31 |
| AATTTATTTTTAAAAAGTACATACTTAAGAAAACGA [XGTACX_site3660] | 8.12 ± 0.29 |
| TTTATATAAATTTAAGTGCAAAATGAACAAGTGAAA | 10.1 ± 0.15 |
| AAAAAAAAACACGCATGTACATAAAAATAATCATAC [XGTACX_site1086] | 7.96 ± 0.57 |
| AGGTGCAAAAATAAAACATGCAAAAATAAAAATGAA [TGCATGCA_site502] | 10.9 ± 0.65 |
| ATATTTATAAATTGCACACAAATAATAACATTATAT [CACACA_site5322] | 8.68 ± 0.13 |
| TTATAATATGGATACACACACATATATAAATATATA [CACACA_site5314] | 7.68 ± 0.38 |
| AATGTCCTTATTTGCACACACACATATAAGAAATTT [CACACA_site3186] | 9.91 ± 0.23 |
| AAAATTATAATAATATGTACTTAAAAAATTTATATA [XGTACX_site632] | 7.54 ± 0.2 |
| TTTTTCATTTAGCTTTTACACACTATATATTATTGA [CACACA_site7888] | 7.94 ± 0.86 |
| CCGATATAATGGAAAACACACAAAAGATATATATAT [CACACA_site2683] | 9.01 ± 0.15 |
| AAATTCCACGGACACACACACATATAAATAAATAAA [CACACA_site4811] | 8.23 ± 0.37 |
| TTGTTTTGGATTATCACACATATAATATATACTCAT [CACACA_site4780] | 7.82 ± 0.68 |
| TTTCCAATTAGTTTTGCATGTTGAAAAAATGTTGGA [TGCATGCA_site1035] | 7.71 ± 0.52 |
| AATAAATATAGGAATACACACAATATAAATGTATTG [CACACA_site3366] | 7.5 ± 0.62 |
| GCACATATGAATATAATACACACTTGTATTATTAAT [CACACA_site1841] | 8.1 ± 0.52 |
| AAAAAAAATAAAAATATATATATATATATATAAATA [GTGCAC_negctrl_site676] | 7.82 ± 0.53 |
| ACAATGAAATATTCATGTACATATAAATAATAGTGT [XGTACX_site3762] | 7.93 ± 0.42 |
| TAATAAAAAAAGTGCACACACATAATATTTATATAT [CACACA_site7548] | 9.7 ± 0.18 |
| CTTATATATACGTGCACACATATATATAAGATATAT [CACACA_site1752] | 11.03 ± 0.11 |
| TCAAAATATCCAAAAGAATAAAGAAAAAAAAAAAGA [CACACA_negctrl_site1377] | 7.5 ± 0.41 |
| TTTATATTCTTAAGTGTGCACTATATATATATATAT [GTGCAC_site9719] | 11.2 ± 0.23 |

| Sequence | gcPBM binding intensity (ln) |
| --- | --- |
| TTTTTTTTTAATTATGCATGTAAATTATATATTATA [TGCATGCA_site335] | 8.55 ± 1.1 |
| CTTATTTTGTTATAAGTGCATTTTTTAAAATTTCTT | 9.05 ± 0.42 |
| TTAATTAAATATAGGGGTACATATTATATATGTTTT [XGTACX_site3677] | 7.76 ± 0.42 |
| TAATGGATTATACGTGCACACATATATACAAATAAA [CACACA_site8116] | 10.97 ± 0.035 |
| TTTTCATATTATAGTGCACACAAAAATATATATATG [CACACA_site8929] | 11.5 ± 0.47 |
| CGGATGAATATATATGCACACATCTTTTGTAAAAAT [CACACA_site3190] | 9.16 ± 0.11 |
| CCTTTTTCTACTTTCTCACACATATTAAGAATTATA [CACACA_site5621] | 8.29 ± 0.51 |
| GTATTATTATTTTATGCATGTACATTGAATTATATT [TGCATGCA_site34] | 8.26 ± 0.44 |
| AAAAATAAAGAAACAGGTACGCATATATTAAGATAT [XGTACX_site8097] | 7.98 ± 0.78 |
| TATAAACCTTTTTGCACGCACACAAAAAAAAAATAA [CACACA_site168] | 9.99 ± 0.46 |
| AAAGCACCCAGGCACACACACAAAGGAAAAGAAAAA [CACACA_site232] | 7.95 ± 0.49 |
| TTATTTTATTTTTTTGTGCACATATATATTTATAAA [GTGCAC_site9615] | 10.86 ± 0.028 |
| ATTCAAAAGGTTTAATGTACGTGATGTTTCACAAAT [XGTACX_site784] | 7.74 ± 0.5 |
| TTTTATGCGCAATAAGTGCATTTAAAATATATATAT | 11 ± 0.13 |
| TTTTTTGAATTTAAAAGTACAGGCTTTTACCAAATA [XGTACX_site1356] | 7.7 ± 0.45 |
| TTAAAGCACCCATGCACACACACAAGGGAAAAGAAA [CACACA_site4289] | 10.9 ± 0.92 |
| TAATTATAATAATAACGTACATATATAAAATGGTGA [XGTACX_site8434] | 8.04 ± 0.34 |
| TAAAAAAAAAAGTATACACACTTCTTAATGTCAACA [CACACA_site4818] | 7.36 ± 0.46 |
| AACTAATAGTATATTACATGCAAAAGTAAAAGTAAA [TGCATGCA_site411] | 8.02 ± 0.78 |
| CACTAAAAGAAACACACACACACACCCATATATATA [CACACA_site4151] | 8.44 ± 0.75 |
| CATATGCATACTATACGTACATATGTATATAATATA [XGTACX_site7738] | 8.03 ± 0.42 |
| TTACATACATACAAGTGTACGCATATATTAATATTA [XGTACX_site4006] | 8 ± 0.26 |
